Experimental data from PubChem BioAssay.
Active and inactive are the calls of the source.

Assays:
[1] = small molecules captured by biotinylated probe aFSTL3 – biochemical, small-molecule microarray, fluorescence 635/667, stem cell growth factor project, primary screen (AID 1064); details: higher = more signal;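 further: measures binding of the biotinylated anti-FSTL3 antibody to printed compounds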
[2] = binders from COS7 lysate, DM2A8 probe, primary screen, torsin A project, cell lysate, small-molecule microarray, fluorescence 635/667 (AID 1065); details: higher = more signal, COS7 lysate expressing mutant human TOR1A
[3] = small molecules captured by biotinylated probe aFGF2 – biochemical, small-molecule microarray, fluorescence 635/667, stem cell growth factor project, primary screen (AID 1067); details: higher = more signal;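 further: measures binding of biotinylated aFGF2 protein to printed compounds on slides; z-score merges feature fluorescence and signal-to-noise across triplicate slides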
[4] = small molecules captured by biotinylated probe aFGF10 – biochemical, small-molecule microarray, fluorescence 635/667, stem cell growth factor project, primary screen (AID 1071); details: higher = more signal;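 further: score merges 667 nm spot intensity and signal to noise from triplicate slides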
[5] = molecular target: Neurogenic locus notch homolog protein 2 (Homo sapiens) (UniProt Q04721); assay: small molecules binding Notch2 protein – biochemical, small-molecule microarray, 635 nm fluorescence, stem cell growth factors, primary screen (AID 1073); details: higher = more signal
Neurogenic locus notch homolog protein 2 (Homo sapiens), sequence (Q04721 whole entry, looked up, canonical isoform): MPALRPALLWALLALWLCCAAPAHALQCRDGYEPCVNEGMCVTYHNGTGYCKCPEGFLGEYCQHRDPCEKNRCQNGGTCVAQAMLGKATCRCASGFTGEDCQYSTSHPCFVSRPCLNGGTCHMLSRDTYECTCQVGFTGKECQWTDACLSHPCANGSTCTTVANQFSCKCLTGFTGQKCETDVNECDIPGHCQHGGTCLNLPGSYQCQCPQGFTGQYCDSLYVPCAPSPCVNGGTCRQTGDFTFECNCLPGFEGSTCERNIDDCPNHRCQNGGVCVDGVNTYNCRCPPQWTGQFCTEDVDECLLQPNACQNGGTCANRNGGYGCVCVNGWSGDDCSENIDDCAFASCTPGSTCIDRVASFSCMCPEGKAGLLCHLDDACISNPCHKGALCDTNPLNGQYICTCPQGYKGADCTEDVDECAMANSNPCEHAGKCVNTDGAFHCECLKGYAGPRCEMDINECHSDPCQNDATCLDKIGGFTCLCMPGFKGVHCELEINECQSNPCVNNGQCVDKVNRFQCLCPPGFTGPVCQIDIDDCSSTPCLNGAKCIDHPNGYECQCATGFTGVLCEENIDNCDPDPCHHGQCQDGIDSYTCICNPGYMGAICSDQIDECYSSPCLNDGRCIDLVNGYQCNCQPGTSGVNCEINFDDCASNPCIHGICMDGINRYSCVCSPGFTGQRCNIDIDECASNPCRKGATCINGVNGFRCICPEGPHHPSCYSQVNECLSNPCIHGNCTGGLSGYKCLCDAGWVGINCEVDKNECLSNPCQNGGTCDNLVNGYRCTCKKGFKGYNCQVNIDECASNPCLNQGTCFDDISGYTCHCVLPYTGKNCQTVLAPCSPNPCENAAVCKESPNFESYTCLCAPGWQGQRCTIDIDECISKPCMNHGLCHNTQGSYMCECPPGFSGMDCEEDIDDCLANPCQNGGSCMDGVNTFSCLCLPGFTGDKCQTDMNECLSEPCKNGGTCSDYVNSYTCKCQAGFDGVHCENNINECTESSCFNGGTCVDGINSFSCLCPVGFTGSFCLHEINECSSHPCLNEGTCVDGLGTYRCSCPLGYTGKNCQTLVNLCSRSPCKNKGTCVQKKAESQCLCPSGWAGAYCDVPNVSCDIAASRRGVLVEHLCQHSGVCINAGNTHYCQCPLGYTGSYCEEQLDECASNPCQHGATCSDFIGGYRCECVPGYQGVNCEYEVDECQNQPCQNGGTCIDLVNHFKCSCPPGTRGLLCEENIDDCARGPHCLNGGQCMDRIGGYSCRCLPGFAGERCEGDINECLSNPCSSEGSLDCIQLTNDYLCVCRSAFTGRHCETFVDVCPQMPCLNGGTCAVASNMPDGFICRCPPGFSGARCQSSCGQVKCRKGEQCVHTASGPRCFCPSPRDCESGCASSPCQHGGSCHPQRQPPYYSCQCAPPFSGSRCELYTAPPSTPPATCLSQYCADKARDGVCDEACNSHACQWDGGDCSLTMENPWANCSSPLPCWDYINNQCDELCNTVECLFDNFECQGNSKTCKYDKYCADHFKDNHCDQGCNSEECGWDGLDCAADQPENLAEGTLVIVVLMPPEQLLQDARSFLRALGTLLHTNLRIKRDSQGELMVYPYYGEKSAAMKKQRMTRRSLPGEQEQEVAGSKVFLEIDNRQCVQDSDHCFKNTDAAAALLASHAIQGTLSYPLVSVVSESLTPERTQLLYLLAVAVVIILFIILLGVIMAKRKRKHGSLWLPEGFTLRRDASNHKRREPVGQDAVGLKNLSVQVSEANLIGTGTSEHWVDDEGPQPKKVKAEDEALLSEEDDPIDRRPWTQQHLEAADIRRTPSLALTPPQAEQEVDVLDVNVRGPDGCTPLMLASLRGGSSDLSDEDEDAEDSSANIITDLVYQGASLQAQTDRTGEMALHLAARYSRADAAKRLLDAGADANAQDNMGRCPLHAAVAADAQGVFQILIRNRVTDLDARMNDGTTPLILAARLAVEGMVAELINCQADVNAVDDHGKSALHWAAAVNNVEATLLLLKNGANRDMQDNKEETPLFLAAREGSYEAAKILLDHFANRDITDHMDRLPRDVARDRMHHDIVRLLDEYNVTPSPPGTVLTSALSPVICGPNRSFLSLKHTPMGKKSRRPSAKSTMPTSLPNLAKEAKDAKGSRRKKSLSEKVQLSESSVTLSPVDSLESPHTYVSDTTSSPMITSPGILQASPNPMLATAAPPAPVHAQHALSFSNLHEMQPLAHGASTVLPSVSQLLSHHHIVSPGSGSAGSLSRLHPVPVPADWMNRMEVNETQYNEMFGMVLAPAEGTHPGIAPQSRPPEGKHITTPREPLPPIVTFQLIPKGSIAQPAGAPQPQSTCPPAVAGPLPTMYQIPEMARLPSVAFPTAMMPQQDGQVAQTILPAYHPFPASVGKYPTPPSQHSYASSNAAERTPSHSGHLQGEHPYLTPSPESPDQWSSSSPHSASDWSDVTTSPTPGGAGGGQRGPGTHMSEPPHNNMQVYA

[6] = molecular target: Pro-neuregulin-1, membrane-bound isoform (Homo sapiens) (UniProt Q02297); assay: small molecules binding neuregulin-1 protein – biochemical, small-molecule microarray, fluorescence 635/667, psychiatric disease protein project, primary screen (AID 1075); details: NRG1 binding, 635 nm fluorescence, higher = more signal;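 further: score combines 667 nm spot fluorescence with signal to noise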
Pro-neuregulin-1, membrane-bound isoform (Homo sapiens), sequence (Q02297 whole entry, looked up, the tested form may be a part, canonical isoform): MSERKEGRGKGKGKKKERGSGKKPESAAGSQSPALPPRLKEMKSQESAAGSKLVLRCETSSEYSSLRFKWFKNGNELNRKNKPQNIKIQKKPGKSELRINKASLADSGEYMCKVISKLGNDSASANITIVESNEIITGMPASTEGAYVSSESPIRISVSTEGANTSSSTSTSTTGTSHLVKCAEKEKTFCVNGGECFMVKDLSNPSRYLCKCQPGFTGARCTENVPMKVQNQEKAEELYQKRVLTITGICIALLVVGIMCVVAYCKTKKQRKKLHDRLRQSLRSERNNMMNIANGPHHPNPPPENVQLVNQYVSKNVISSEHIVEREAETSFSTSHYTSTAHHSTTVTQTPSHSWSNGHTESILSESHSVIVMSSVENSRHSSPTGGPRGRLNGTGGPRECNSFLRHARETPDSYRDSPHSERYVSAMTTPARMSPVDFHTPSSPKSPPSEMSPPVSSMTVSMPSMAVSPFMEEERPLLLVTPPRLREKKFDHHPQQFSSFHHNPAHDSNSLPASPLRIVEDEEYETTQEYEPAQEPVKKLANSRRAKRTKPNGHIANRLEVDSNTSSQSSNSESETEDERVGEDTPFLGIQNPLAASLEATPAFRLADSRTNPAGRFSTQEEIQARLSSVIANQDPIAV

[7] = test system: Neuregulin-1 EGF-like domain; assay: small molecules binding NRG1 EGF domain – biochemical, small-molecule microarray, 635 nm fluorescence, primary screen (AID 1081); details: higher = more signal;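 further: binding of the protein to compounds printed on small-molecule microarray slides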
[8] = FRG1 expression reporter modulators in myotubes – cell-based, C2C12 myotubes, firefly/Renilla luciferase, luminescence, FRG1 inhibition for FSHD, primary screen (AID 1084); details: FRG1 promoter luciferase, higher = more signal, called active from +8 up or from −8 down
[9] = small molecules captured by biotinylated probe aFST – biochemical, small-molecule microarray, fluorescence 635/667, stem cell growth factor project, primary screen (AID 1086); details: higher = more signal;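 further: score merges 667 nm fluorescence with signal-to-noise of each printed compound spot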
[10] = binders of probe aHhip on microarray, primary screen, stem cell growth factor project, biochemical, small-molecule microarray, fluorescence 635/667 (AID 1087); details: higher = more signal;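 further: score merges spot fluorescence at 667nm with spot signal to noise ratio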
[11] = test system: PRMT1 (protein arginine N-methyltransferase 1); assay: small molecules binding arginine methyltransferase PRMT1 – biochemical, small-molecule microarray, 635 nm fluorescence, primary screen (AID 1088); details: higher = more signal;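 further: binding of Prmt1 protein to compounds spotted on small-molecule microarray slides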
[12] = growth effects on S. cerevisiae YJM789 – YJM789 clinical isolate, OD600, 24 h, basal, primary screen (AID 1089); details: higher = more signal, called active from +8 up or from −8 down;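 further: growth of clinical yeast isolate S. cerevisiae YJM 789 seeded 1000 cells per well; test concentration not given here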
[13] = S. pombe growth modifiers, basal conditions – strain 972, OD600, 24 h, no modulator, primary screen (AID 1090);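 further: basal condition with compound alone and no growth modifier present; test concentration not given here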; details: S. pombe 972 growth, higher = more signal, called active from +8 up or from −8 down
[14] = budding yeast growth modifiers under rapamycin – strain BY4716, OD600, 96 h, primary screen (AID 1091); further: test concentration not given here; details: S. cerevisiae BY4716 + rapamycin, higher = more signal, called active from +8 up or from −8 down
[15] = molecular target: Torsin-1A-interacting protein 2 (Homo sapiens) (UniProt Q8NFQ8); assay: small molecules binding lysate-expressed LULL1 – cell lysate, human LULL1 lysate, 635/667 nm fluorescence, primary screen (AID 1092); details: small-molecule microarray, hLULL1 lysate binding, 635 nm fluorescence; higher = more signal;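 further: probe is lysate of COS7 cells overexpressing human LULL1; score merges per-feature 667 nm fluorescence with signal-to-noise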
Torsin-1A-interacting protein 2 (Homo sapiens), sequence (Q8NFQ8 whole entry, looked up): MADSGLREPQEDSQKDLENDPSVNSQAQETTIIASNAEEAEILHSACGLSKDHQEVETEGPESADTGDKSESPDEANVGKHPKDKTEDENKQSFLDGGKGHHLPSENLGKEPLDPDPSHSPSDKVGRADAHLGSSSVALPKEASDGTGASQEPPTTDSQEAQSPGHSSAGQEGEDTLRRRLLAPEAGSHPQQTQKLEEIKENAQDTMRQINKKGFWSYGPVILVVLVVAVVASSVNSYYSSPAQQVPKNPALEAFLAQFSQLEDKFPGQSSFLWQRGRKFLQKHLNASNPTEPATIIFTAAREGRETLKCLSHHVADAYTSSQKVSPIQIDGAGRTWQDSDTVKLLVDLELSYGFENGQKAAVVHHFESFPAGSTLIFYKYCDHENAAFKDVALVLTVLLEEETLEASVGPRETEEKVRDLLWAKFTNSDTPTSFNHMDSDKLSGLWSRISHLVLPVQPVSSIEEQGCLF

[16] = optical density change of DRC41 E. coli – strain DRC41, OD650, 24 h, E. coli filamentation project, primary screen (AID 1093);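 further: MC1000 strain lacking acrAB efflux and sulA so SOS filamentation is blocked; test concentration not given here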; details: E. coli DRC41 growth, higher = more signal, called active from +8 up or from −8 down
[17] = probe aLefty2 binding to arrayed compounds – biochemical, biotinylated probe, 635/667 nm fluorescence, primary screen (AID 1094); details: small-molecule microarray, higher = more signal;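 further: score merges spot fluorescence near 667 nm with spot signal-to-noise ratio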
[18] = test system: Noggin (protein binding on small-molecule microarray); assay: small molecules binding Noggin protein – biochemical, 635/667 nm fluorescence, primary screen (AID 1095); details: 635 nm fluorescence, higher = more signal;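 further: score merges 667 nm feature fluorescence with signal to noise over triplicate slides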
[19] = molecular target: Neurogenic locus notch homolog protein 3 (Homo sapiens) (UniProt Q9UM47); assay: small molecules binding NOTCH3 protein – biochemical, 635/667 nm fluorescence, primary screen (AID 1096); details: small-molecule microarray, 635 nm fluorescence, higher = more signal
[20] = probe aEGFR binding to arrayed compounds – biochemical, biotinylated probe, 635/667 nm fluorescence, primary screen (AID 1097); details: small-molecule microarray, higher = more signal;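 further: probe is a biotinylated anti-EGFR antibody binding compounds printed on slides; score combines fluorescence near 667 nm and signal to noise of each spot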

Structure (SMILES)	composite z-score [1]	composite z-score [2]	composite z-score [3]	composite z-score [4]	composite z-score [5]	composite z-score [6]	composite z-score [7]	z-score [8]	composite z-score [9]	composite z-score [10]	composite z-score [11]	z-score [12]	z-score [13]	z-score [14]	composite z-score [15]	z-score [16]	composite z-score [17]	composite z-score [18]	composite z-score [19]	composite z-score [20]
O=C1O[C@@H](c2ccccc2)[C@@H](c2ccccc2)N2[C@@H](c3ccccc3OCCO)[C@]3(C(=O)Nc4ccc(C#CCCO)cc43)[C@@H](C(=O)N3CCCCCCC3)[C@H]12	4.01	2.76	1.1	1.47	1.83	2.86	1.35	-3.55 (inactive)	3.89	2.64	1.53	0.295 (inactive)	-4.61 (inactive)	1.33 (inactive)	5.16	-0.798 (inactive)	1.99	2.28	1.01	1.49
[N-]=[N+]=NCc1ccccc1[C@H]1OC(c2ccc(OCCCO)cc2)=N[C@@]1(CCS(=O)(=O)c1ccccc1)C(=O)NCC(O)CO (stereo not given in full)	0.115	-0.191	0.252	0.564	1.47	1.25	1.36	0.515 (inactive)	1.46	0.126	1.56	0.633 (inactive)	-0.107 (inactive)	3.65 (inactive)	3.79	-0.28 (inactive)	0.0761	0.286	1.06	0.178
CCCNC(=O)[C@@H]1c2ccccc2C(=O)N(C(C)C)[C@H]1c1ccc(CO)cc1	0.277	-0.638	-0.112	-0.303	-0.664	1.23	1.2	-0.273 (inactive)	0.103	-0.271	0.541	0.853 (inactive)	0.668 (inactive)	-0.148 (inactive)	0.618	0.924 (inactive)	-0.0458	-0.231	-0.421	-0.196
O=C1OCCC/C=C\[C@H]2OC34C=CCN(CCN5CCOCC5)C(=O)[C@H]3N(CCCCCCO)C(=O)[C@@H]4C12 (stereo not given in full)	0.0814	2.31	-0.171	-0.291	-0.0784	1.91	1.17	-1.05 (inactive)	-0.151	-0.0994	0.733	-1.84 (inactive)	-1.29 (inactive)	-0.529 (inactive)	2.39	1.33 (inactive)	-0.166	-0.0171	0.18	-0.0953
COCCOC(=O)N1C(=O)[C@@]2(c3cc(C#CC4=CCCCC4)ccc31)[C@H](c1ccccc1OCCO)N1[C@H](c3ccccc3)[C@H](c3ccccc3)OC(=O)[C@H]1[C@@H]2C(=O)N1CCCCCCC1	0.493	0.107	0.0829	0.61	1.1	0.382	1.29	-0.639 (inactive)	0.497	-0.972	1.57	1.31 (inactive)	1.59 (inactive)	3.07 (inactive)	2.9	0.0735 (inactive)	-0.573	0.766	1.05	0.0961
COCCOC(=O)N1C(=O)[C@@]2(c3cc(C#Cc4ccc(OC)cc4)ccc31)[C@H](C(=O)Nc1nc3ccccc3s1)[C@H]1C(=O)O[C@H](c3ccccc3)[C@H](c3ccccc3)N1[C@@H]2c1ccc(OCCO)cc1	-0.51	0.661	-0.0569	0.784	1.21	0.138	1.11	4.61 (inactive)	0.632	-0.0618	1.56	3.34 (inactive)	2.1 (inactive)	4.58 (inactive)	1.02	0.575 (inactive)	-0.0699	1.54	1.13	0.0311
C=CCNC(=O)[C@H]1[C@@H]2C(=O)O[C@@H](c3ccccc3)[C@@H](c3ccccc3)N2[C@@H](c2ccc(O)cc2)[C@]12C(=O)N(C(=O)OCCOC)c1ccccc12	-0.548	0.267	0.0407	1.16	1.05	1.33	1.29	-1.96 (inactive)	0.303	-0.541	1.42	0.734 (inactive)	-0.66 (inactive)	2.39 (inactive)	2.84	0.507 (inactive)	-0.0095	0.537	1	0.0798
NC(=O)NCC#Cc1ccc2c(c1)[C@]1(C(=O)N2)[C@H](C(=O)O)[C@H]2C(=O)O[C@H](c3ccccc3)[C@H](c3ccccc3)N2[C@@H]1c1ccc(OCCO)cc1	0.131	0.35	-0.139	0.0382	0.247	0.881	0.851	-0.359 (inactive)	0.718	-0.0994	1.1	0.33 (inactive)	0.459 (inactive)	-0.524 (inactive)	1.37	0.8 (inactive)	-0.199	0.205	0.1	-0.181
CCCC[C@@H]1C[C@H]1[C@@H](NC(=O)c1ccccc1)c1ccc(C(F)(F)F)cc1	0.79	-1.02	-0.0908	-0.333	-0.601	-0.612	-0.521	-0.858 (inactive)	0.0249	-0.175	-0.914	0.82 (inactive)	0.987 (inactive)	0.151 (inactive)	-0.962	-0.582 (inactive)	0.161	0.337	-0.769	-0.15
